Data taken from PubChem BioAssay AID1159580 (chemical genetic matrix, 2015).
About 2,000 (36%) of roughly 5,500 compounds were called active. Another 18% or so got no clear call; they are omitted. No stated cut-off is given here; in the data, active means normalized growth mostly below about 0.91 (no sharp cut-off); inconclusive means no clear call, values can overlap the other calls; inactive means mostly above about 0.92. The list shows a part of the results.

Experiment: chemical genetic growth profiling, strain panel (AID 1159580);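 further: tested at 20 µM; growth read once vehicle control cultures reached saturation at 30 °C; 1 = growth at the plate median or of vehicle wells; lower values mean less growth of the strain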
Conditions: growth OD

Measured: normalized growth

NC(=O)c1ccc[n+]([C@@H]2O[C@H](COP(=O)([O-])OP(=O)(O)OC[C@H]3O[C@@H](n4cnc5c(N)ncnc54)[C@H](O)[C@@H]3O)[C@@H](O)[C@H]2O)c1
inactive: S. cerevisiae deletion strains, locus YJR075W, strain HOC1, active compounds read low 1.02 | S. cerevisiae deletion strains, locus YKL009W, strain mrt4, active compounds read low 0.975 | S. cerevisiae deletion strains, locus YKL068W, active compounds read low 0.987 | S. cerevisiae deletion strains, locus YKL085W, strain MDH1 (second series), active compounds read low 0.986 | S. cerevisiae deletion strains, locus YKL085W, strain MDH1, active compounds read low 0.986 | S. cerevisiae deletion strains, locus YKL160W, strain elf1, active compounds read low 1.06 | S. cerevisiae deletion strains, locus YKL190W, strain CNB1, active compounds read low 0.996 | S. cerevisiae deletion strains, locus YKR001C, strain vps1, active compounds read low 0.997 | S. cerevisiae deletion strains, locus YKR026C, strain gcn3, active compounds read low 1.02 | S. cerevisiae deletion strains, locus YKR091W, strain srl3, active compounds read low 1.02 | S. cerevisiae deletion strains, locus YLL001W, strain dnm1, active compounds read low 1.03 | S. cerevisiae deletion strains, locus YLL026W, active compounds read low 1.02 | S. cerevisiae deletion strains, locus YLL041C, strain sdh2, active compounds read low 1.04 | S. cerevisiae deletion strains, locus YLR027C, strain aat2, active compounds read low 1.03 | S. cerevisiae deletion strains, locus YLR039C, strain RIC1, active compounds read low 0.987 | S. cerevisiae deletion strains, locus YLR058C, strain SHM2, active compounds read low 0.977 | S. cerevisiae deletion strains, locus YLR102C, strain apc9, active compounds read low 0.989 | S. cerevisiae deletion strains, locus YLR113W, strain HOG1, active compounds read low 0.982 | S. cerevisiae deletion strains, locus YLR221C, strain rsa3, active compounds read low 1.04 | S. cerevisiae deletion strains, locus YLR258W, strain gsy2, active compounds read low 1.04 | S. cerevisiae deletion strains, locus YLR262C, strain YPT6 (second series), active compounds read low 1.05 | S. cerevisiae deletion strains, locus YLR262C, strain YPT6, active compounds read low 0.939 | S. cerevisiae deletion strains, locus YLR268W, strain sec22, active compounds read low 1.08 | S. cerevisiae deletion strains, locus YLR320W, strain mms22, active compounds read low 1.03 | S. cerevisiae deletion strains, locus YLR330W, strain CHS5, active compounds read low 0.982 | S. cerevisiae deletion strains, locus YLR342W, strain FKS1 (second series), active compounds read low 0.986 | S. cerevisiae deletion strains, locus YLR342W, strain FKS1, active compounds read low 1.02 | S. cerevisiae deletion strains, locus YLR357W, strain rsc2, active compounds read low 1.05 | S. cerevisiae deletion strains, locus YLR370C, strain arc18, active compounds read low 1.04 | S. cerevisiae deletion strains, locus YLR371W, strain rom2, active compounds read low 0.977 | S. cerevisiae deletion strains, locus YLR384C, strain iki3, active compounds read low 1.04 | S. cerevisiae deletion strains, locus YLR418C, strain cdc73, active compounds read low 1.02 | S. cerevisiae deletion strains, locus YML016C, strain PPZ1, active compounds read low 0.982 | S. cerevisiae deletion strains, locus YML032C, strain rad52, active compounds read low 1.01 | S. cerevisiae deletion strains, locus YML120C, strain ndi1, active compounds read low 1.04 | S. cerevisiae deletion strains, locus YML124C, strain tub3, active compounds read low 0.989 | S. cerevisiae deletion strains, locus YMR058W, strain fet3, active compounds read low 1.04 | S. cerevisiae deletion strains, locus YMR078C, strain ctf18, active compounds read low 0.986 | S. cerevisiae deletion strains, locus YMR125W, strain sto1, active compounds read low 1.06 | S. cerevisiae deletion strains, locus YMR129W, active compounds read low 1.02 | S. cerevisiae deletion strains, locus YMR205C, strain PFK2, active compounds read low 1.04 | S. cerevisiae deletion strains, locus YMR223W, strain ubp8, active compounds read low 0.974 | S. cerevisiae deletion strains, locus YMR231W, strain pep5, active compounds read low 1.04 | S. cerevisiae deletion strains, locus YMR263W, strain SAP30, active compounds read low 1 | S. cerevisiae deletion strains, locus YMR307W, strain GAS1, active compounds read low 0.992 | S. cerevisiae deletion strains, locus YNL067W, strain RPL9B, active compounds read low 1.01 | S. cerevisiae deletion strains, locus YNL071W, strain lat1, active compounds read low 1.03 | S. cerevisiae deletion strains, locus YNL128W, strain TEP1, active compounds read low 0.953 | S. cerevisiae deletion strains, locus YNL153C, strain GIM3, active compounds read low 1.02 | S. cerevisiae deletion strains, locus YNL183C, strain NPR1, active compounds read low 0.969 | S. cerevisiae deletion strains, locus YNL209W, strain ssb2, active compounds read low 1.04 | S. cerevisiae deletion strains, locus YNL233W, strain BNI4, active compounds read low 1.02 | S. cerevisiae deletion strains, locus YNL248C, strain rpa49, active compounds read low 1.07 | S. cerevisiae deletion strains, locus YNL250W, strain rad50, active compounds read low 0.985 | S. cerevisiae deletion strains, locus YNL271C, strain bni1, active compounds read low 0.994 | S. cerevisiae deletion strains, locus YNL298W, strain CLA4, active compounds read low 0.996 | S. cerevisiae deletion strains, locus YNL307C, strain MCK1, active compounds read low 1.01 | S. cerevisiae deletion strains, locus YNL322C, strain KRE1 (second series), active compounds read low 1.03 | S. cerevisiae deletion strains, locus YNL322C, strain KRE1, active compounds read low 0.983 | S. cerevisiae deletion strains, locus YNR049C, strain mso1, active compounds read low 1.02 | S. cerevisiae deletion strains, locus YNR052C, strain pop2, active compounds read low 0.995 | S. cerevisiae deletion strains, locus YOL006C, strain TOP1, active compounds read low 1.01 | S. cerevisiae deletion strains, locus YOL012C, strain htz1 0.903 | S. cerevisiae deletion strains, locus YOL147C, strain pex11, active compounds read low 0.994 | S. cerevisiae deletion strains, locus YOR001W, strain rrp6, active compounds read low 1.05 | S. cerevisiae deletion strains, locus YOR061W, strain CKA2, active compounds read low 0.969 | S. cerevisiae deletion strains, locus YOR069W, strain VPS5, active compounds read low 0.993 | S. cerevisiae deletion strains, locus YOR070C, strain gyp1, active compounds read low 1.02 | S. cerevisiae deletion strains, locus YOR080W, strain dia2, active compounds read low 1.02 | S. cerevisiae deletion strains, locus YOR083W, strain WHI5, active compounds read low 1.06 | S. cerevisiae deletion strains, locus YOR106W, strain vam3, active compounds read low 1.07 | S. cerevisiae deletion strains, locus YOR136W, strain idh2, active compounds read low 0.991 | S. cerevisiae deletion strains, locus YOR144C, strain elg1, active compounds read low 0.991 | S. cerevisiae deletion strains, locus YOR184W, strain ser1, active compounds read low 1 | S. cerevisiae deletion strains, locus YOR231W, strain MKK1, active compounds read low 0.999 | S. cerevisiae deletion strains, locus YOR265W, strain rbl2, active compounds read low 1.02 | S. cerevisiae deletion strains, locus YOR270C, strain vph1, active compounds read low 1.14 | S. cerevisiae deletion strains, locus YOR290C, strain snf2, active compounds read low 1.07 | S. cerevisiae deletion strains, locus YOR316C, strain cot1, active compounds read low 0.988 | S. cerevisiae deletion strains, locus YPL051W, strain arl3, active compounds read low 1.05 | S. cerevisiae deletion strains, locus YPL055C, strain LGE1, active compounds read low 0.997 | S. cerevisiae deletion strains, locus YPL078C, strain atp4, active compounds read low 1.08 | S. cerevisiae deletion strains, locus YPL106C, strain sse1, active compounds read low 1.04 | S. cerevisiae deletion strains, locus YPL240C, strain hsp82, active compounds read low 1.01 | S. cerevisiae deletion strains, locus YPL241C, strain CIN2, active compounds read low 0.984 | S. cerevisiae deletion strains, locus YPL256C, strain CLN2, active compounds read low 0.961 | S. cerevisiae deletion strains, locus YPR119W, strain clb2, active compounds read low 0.993 | S. cerevisiae deletion strains, locus YPR141C, strain kar3, active compounds read low 0.991 | S. cerevisiae deletion strains, locus YPR163C, strain tif3, active compounds read low 1 | S. cerevisiae deletion strains, locus YPR167C, strain met16, active compounds read low 0.998 | S. cerevisiae deletion strains, strain wtn01, active compounds read low 1.03 | S. cerevisiae strains, strain wild type, active compounds read low 0.993
